HCV inh = blocks hepatitis C virus. 340,000 tested, 3.4% active. AID 651820. Huh7.5.1 HCVcc-Cre infection, luciferase reporter, 44 h. Potency, µM (highest dose often 41.8 µM), for inactives: at the highest dose activity change, negative = inhibition, most hits filed as inhibitors
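Luciferase read-out (15 sec integration) after a 15 min room-temperature substrate step quantifies HCVcc-Cre infection. Cells, 1,000 per well, had compound added 4 h post-plating, then virus at ~0.5 moi, and were cultured 44 h.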
MARV entry inh = Marburg virus entry inhibition; Marburg virus pseudotyped entry inhibition, cell reporter; AID 540276; 300,000 tested, 1.8% active; Potency, µM (series often up to 37.8 µM), without a hit: at the highest dose activity change, negative = inhibition, actives largely listed as inhibitors; calls by dose curve; tested in HEK293 cells
Sm TGR inh = S. mansoni TGR enzyme inhibition. 360,000 tested, 3% active. purified TGR, DTNB reduction, TNB absorbance 405 nm. AID 485364. Potency, µM (titrated, usually from 114 µM), for inactives: at the highest dose activity change, negative = inhibition, most hits filed as inhibitors. Q962Y6; note: nearly all actives have a fitted effect of over 60% in size
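First, TGR (20 nM dispensed) and NADPH were mixed with compound. Second, a 15 min room-temperature incubation followed. Third, further NADPH and then DTNB were added to start the reaction. Finally, TNB absorbance was monitored kinetically.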
FMDV antiviral = blocks foot and mouth disease virus; FMDV antiviral cell-based qHTS; Potency, µM (top dose mostly 57.9 µM), inactives show at the top dose activity change, negative = inhibition, hits mostly inhibitors; 410,000 tested, 1.2% active; AID 1159524; calls by dose curve; tested in HEK293T cells; note: read-out not given here; nearly all actives have a fitted effect of over 45% in size
LASV entry inh = blocks Lassa virus binding to or entry into cells. Lassa virus pseudotype entry inhibition, cell reporter. AID 540256. 300,000 tested, 1.2% active. Potency, µM (titrated, usually from 37.9 µM), for inactives: top-dose activity change, negative = inhibition, hits mostly inhibitors; calls by dose curve; tested in HEK293 cells; note: nearly all actives have a fitted effect of over 50% in size
RE007 growth inh = less growth of the S. pombe RE007 Vpr strain; 360,000 tested, 0.21% active; S. pombe RE007 Vpr strain, BacTiter-Glo ATP luminescence, 24 h; Potency, µM (top dose mostly 92.2 µM), inactives show top-dose activity change, negative = less growth, usual class: inhibitors; AID 651644; active = well fitted falling curve with a large enough effect; inconclusive = small, poorly fitted or top-dose-only effect; inactive = no such curve, though single readings can be large or run the other way; note: nearly all actives have a fitted effect of over 50% in size
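Fission yeast RE007 carrying one integrated HIV-1 vpr copy, seeded at OD 0.01 in PMG+AL medium with 23 nL pinned compound. Grown 24 h at 30 degrees; viability read by BacTiter-Glo luminescence after 5 min.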
Numbers without * were called inactive; ? = inconclusive; · = not tested or not shown; [ ] = remark or other dose. Shown are actives, neighbours in structure and some others; about 7.2% of the full set was active somewhere. Unless noted, calls come from the whole dose curve; as a rule, active = well fitted curve in the direction sought with a large enough effect; inconclusive = small, poorly fitted or top-dose-only effect, or another doubt; inactive = no such curve, though single readings can be large; an effect the other way counts as inactive or inconclusive. % is set by controls: 0 for no effect and ±100 for the full control effect; potency is the fitted concentration of half-maximal effect.

SMILES	HCV inh	MARV entry inh	Sm TGR inh	FMDV antiviral	LASV entry inh	RE007 growth inh
Cc1cccc2c(Nc3ccc4c(c3)OCO4)nc(CN3CCC(N4CCCCC4)CC3)nc12	·	·	·	-11.8%	·	·
O=S(=O)(NCCN1CCOCC1)c1ccc2ccccc2c1	1.8%	·	·	40.3%	·	6.1%
CSc1nc(Sc2ccccc2)c2ccccc2n1	4.47µM*	?	3.0%	-11.2%	-0.8%	-23.9%
COc1ccc(N2CCN(C(c3ccccc3OC)c3nnnn3C3CCCC3)CC2)cc1 (stereo unspecified)	?	?	?	-20.4%	?	-0.5%
O=Cc1c[nH]c2ccc(NC(=O)OCc3ccccc3)cc12	-2.1%	12.6µM*	·	3.5%	?	14.7%
COc1ccc(OCCSc2ccc(S(=O)(=O)N3CCCC3)cn2)cc1	11.2µM*	·	-2.5%	?	·	9.5%
CCOC(=O)[C@]12Cc3cc(OC)ccc3[C@H]1N(CCC(=O)OC)C(=O)c1cc(OC)ccc12	·	·	·	20µM*	·	3.0%
CCc1c(C#N)c(SCCC(=O)Nc2ccc(F)cc2)nc2c1C(=O)CC(C)(C)C2	11.2µM*	?	-7.0%	28.2µM*	?	15.8%
COCCNC(=S)N(CCc1c(C)[nH]c2ccc(C)cc12)Cc1ccco1	?	?	9.4%	11.9%	-30.0%[46.1 µM]	4.6%
COc1ccccc1Nc1nc(-c2c(C)nc3ncccn23)cs1	11.2µM*	?	-10.0%[57.1 µM]	14.1µM*	?	6.4%
Cc1ccc(S(=O)(=O)N2CCOCC2)cc1C(=O)Nc1ccccc1C(=O)O	·	5.0%[46.1 µM]	7.8%	-6.3%	?	·
CCOc1ccc(S(=O)(=O)NCC(c2ccc3c(c2)OCO3)N2CCN(C)CC2)cc1 (stereo unspecified)	?	7.94µM*	-13.3%	-1.9%	?	13.8%
OC1(c2cccnc2)CCN(Cc2ccc3c(c2)CN(Cc2cc(F)cc(F)c2)CCO3)CC1	·	·	·	-28.5%	·	·
Cc1ccccc1-c1cncnc1N1CCN(C)CC1	·	·	·	-15.4%	·	·
Cc1cc(C)c(C#N)c(SCS(=O)Cc2ccc(Cl)cc2)n1 (stereo unspecified)	11.2µM*	-11.1%	-28.5%	·	1.0%	-6.5%
C/C(=N/Nc1ccc(C)cc1)C1(C)N(O)C(C)(C)C(c2ccco2)=[N+]1[O-] (stereo unspecified)	?	·	10µM*	-12.1%	·	8.7%
CN1C(=O)/C(=C\c2ccc(Br)s2)C(=O)NC1=S	?	?	3.16µM*	31.6µM*	-0.1%[46.1 µM]	-9.0%
C/C=C/c1ccc2c(c1)OCO2	1.7%	0.0%	-8.0%	-12.5%	·	3.1%
Cc1ccc(-n2c(O)c(/C=C3/C(c4ccccc4)=Nc4ccccc43)c(=O)[nH]c2=O)cc1	?	?	?	?	-9.4%	·
CC1=Nc2ccccc2/C1=C/c1c(O)n(C)c(=O)[nH]c1=O	17.5%	?	-20.2%	31.6µM*	6.1%	4.9%
COc1cccc(-n2cc3c(=O)n(C)c(=O)n(C)c3c2)c1	?	?	44.7µM*	14.7%	?	-4.0%
CCOc1ccc(C(=O)NCCC2=CCCCC2)cc1OCC	5.01µM*	?	-12.6%	-7.2%	-27.8%[46.1 µM]	-1.2%
COc1ccc(NC(=O)CN(C)CC(=O)Nc2sc3c(c2C(N)=O)CCC3)cc1	?	?	50.1µM*	-10.0%	-3.3%	-2.7%
C/C(=N\Nc1nc(C)cc(-c2ccccc2)n1)c1ccc(C)o1	?	-17.1%[46.1 µM]	-1.4%	?	?	-26.5%
COc1ccc(C[C@H]2CN3C(=NC[C@H]3C)N2CCNC(=O)c2ccc(C)c(Br)c2)cc1	?	·	1.0%	-24.5%	·	-4.4%
SMILES	HCV inh	MARV entry inh	Sm TGR inh	FMDV antiviral	LASV entry inh	RE007 growth inh
Cc1nc2nc(CNC(=O)c3cccc(F)c3)nn2c(C)c1CCC(=O)Nc1ccc(F)cc1	·	?	14.5%	1.3%	7.3%[46.1 µM]	·
O=C(OCC(=O)N1CCN(C(=O)c2ccco2)CC1)c1cn(-c2ccccc2)nc1-c1ccccc1	2.82µM*	-19.5%	-13.0%	-7.1%	?	5.6%
COc1cc2c(cc1OC)C(C)N(C(C)=O)CC2 (stereo unspecified)	-9.9%	4.1%	-26.6%	·	13.3%	-0.2%
Cc1ccc(OCC(=O)N(Cc2ccco2)Cc2ccc(C)o2)cc1	·	-0.9%[46.1 µM]	-7.3%	-22.8%	12.7%[46.1 µM]	·
CCOc1ccc(C(=O)NN2C(=O)C3C4C=CC(O4)C3C2=O)cc1 (stereo unspecified)	10.1%	0.2%	22.4µM*	19.9%	23.9%	-3.5%
CCCCN1C(=O)CN(C2CCCCC2)C(=O)C1c1ccc(OC(C)C)c(OC)c1 (stereo unspecified)	·	·	4.2%	-16.1%	5.1%[46.1 µM]	·
COC(=O)c1ccccc1S(=O)(=O)N(Cc1ccco1)Cc1cc2cc(OC)ccc2[nH]c1=O	?	?	7.08µM*	-26.3%	-15.0%[14.3 µM]	2.9%
CNc1nnc(SCC(=O)c2cc(C)n(C3CC3)c2C)s1	2.5%	·	-26.1%	65.8%	·	2.7%
Cc1cc(C(=O)CN2C(=O)c3ccccc3S2(=O)=O)c(C)n1C(C)C	-4.4%	0.501µM*	-3.8%	?	2µM*	17.7%
CCc1cc2c(=O)c(-c3ccc4c(c3)OCCO4)coc2c(CN2CCCCC2C)c1O (stereo unspecified)	6.31µM*	?	-2.0%	-19.4%	?	15.8%
CCN1C(=O)[C@H]2[C@@H](c3ccc(-c4ccccc4)cc3)N[C@@](Cc3ccccc3)(C(=O)OC)[C@H]2C1=O	15.1%	·	0.0%	0.0%	·	-11.2%
Nc1cccnc1S(=O)(=O)c1ccccc1	13.0%	0.1%[46.1 µM]	4.0%	10.8%	?	-6.1%
CCCN=C1N/C(=C\c2ccco2)C(=O)N1c1ccccc1	-27.2%	0.5%	39.8µM*	-0.4%	?	-19.8%
N#Cc1c(NC(=O)CSc2ncnc3sccc23)oc(-c2ccco2)c1-c1ccco1	-28.4%	2.0%	3.98µM*	3.8%	-3.1%	18.1%
O=C(NCCc1ccccc1)c1ccc(NC(=O)C2CCC2)cc1	0.631µM*	·	·	64.9%	?	1.7%
CN(C)CCCNC(=S)NCC(c1ccc(Cl)cc1Cl)c1c[nH]c2ccccc12 (stereo unspecified)	11.2µM*	?	5.1%	-23.0%	10µM*	26.3%
Cc1ccccc1CCNC(=O)c1ccc2c(c1)c(C)c(C)n2C	·	·	1.6%	57.2%	27.9%[46.1 µM]	·
Cc1cc(C)c(C#N)c(SCS(=O)Cc2ccccc2)n1 (stereo unspecified)	?	-1.2%	3.3%	·	-14.2%	-5.2%
COc1ccc(/C=C/C(=O)NC(=S)Nc2ccc(S(=O)(=O)Nc3cc(C)on3)cc2)cc1	6.4%	-20.9%	-28.8%	0.0%	5.3%	1.3%
CC(=O)c1c(O)c(C)c(O)c2c1OC1=CC(=O)[C@H](C(C)=O)C(=O)[C@]12C	·	11.0%	·	·	·	·
CCc1ccc(C2NC(=O)c3[nH]nc(-c4cccc(OC)c4)c32)cc1 (stereo unspecified)	·	?	-2.5%	-23.4%	-5.1%[46.1 µM]	·
COc1cc(C)c(CN2CCC(Cc3ccccc3)CC2)cc1C	12.6µM*	·	1.1%	?	·	1.6%

Source: PubChem BioAssay (National Center for Advancing Translational Sciences (NCATS))
